Experimental findings from PubChem BioAssay (Tox21) are described below.

Several values for one entry are separate records, joined by “and”; a condition that tells them apart may be missing. Identical values can stand only once. Inconclusive results are not listed. Some compounds were tested as several samples or in several runs, with calls that do not always agree. Activity calls are given as the source filed them. Unless noted, calls follow the shape of the dose curve; as a rule, active = well fitted curve in the direction sought with a large enough effect in the repeat runs; inconclusive = weak or mixed curves; inactive = no such curve, though single readings can be large; an effect the other way counts as inactive or inconclusive.

Assay [1] in a line: qHTS assay to identify small molecule agonists of the hypoxia (HIF-1) signaling pathway - cell viability counter screen (AID 1224844; calls by dose curve; also: nearly all actives have a fitted effect of over 50% in size; also: potency is read from the fitted curve at half-maximal effect). The procedure, abridged:
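HRE-bla ME-180 cells in medium with 0.5% dialyzed FBS were preincubated 5 hrs at 37C, exposed to compounds for 17 hrs, then viability was read as CellTiter-Glo luminescence after 30 min at room temperature, in the reporter wells.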

Assay [2] can be described thus: qHTS assay to identify small molecule agonists of the hypoxia (HIF-1) signaling pathway (AID 1224846; active = well fitted activation curve with a large enough effect in the signal ratio in the repeat runs, not every such curve was filed as active; the % refers to the signal ratio). In short, it runs like this: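 HRE-bla ME-180 cells (beta-lactamase reporter under hypoxia response element) were plated at 2,000 cells/well in medium with 0.5% dialyzed FBS, rested 5 hrs, then given compounds in DMSO for 17 hrs at 37C, 5% CO2. Reporter induction was read with CCF4-AM FRET substrate.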

Assay [3] can be described thus: qHTS assay to identify small molecule agonists of H2AX - cell viability counter screen (AID 1224847; calls by dose curve; also: top concentration of the series differs between compounds; nearly all actives have a fitted effect of over 30% in size). The procedure, abridged:
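Read-out: CellTiter-Glo luminescence, 30 min RT. Cells: wild-type CHO-K1, 1000/well, 10% FBS, plated overnight at 37C. Treatment: 15 concentrations, 3 hr, 37C, 0.76% DMSO.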
Background: Quantitative high-throughput screening tests each substance at several concentrations.

Assay [4] in a line: qHTS RealTime-Glo MT Cell Viability Assay in HepG2 cells - 24 hour (AID 1224867). Also: nearly all actives have a fitted effect of over 50% in size. In short, it runs like this:
(§1)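 HepG2 cells were seeded at 600 cells/well together with NanoLuc luciferase and a cell-permeant prosubstrate, preincubated 5 h at 37 C/5% CO2, then pin-dosed with compounds in DMSO. Nonlytic luminescence from viable cells was read at each time point.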

The nature of assay [5]: qHTS RealTime-Glo MT Cell Viability Assay in HEK293 cells - 32 hour (AID 1224868). Also: nearly all actives have a fitted effect of over 50% in size. Also: potency is read from the fitted curve at half-maximal effect. In short, it runs like this:
(§2)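 HEK293 cells were seeded at 600 cells/well together with NanoLuc luciferase and cell-permeant prosubstrate, preincubated 5 h at 37 C/5% CO2, then given compound in DMSO by pintool. Luminescence from viable-cell prosubstrate reduction was read repeatedly over 40 h.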

Assay [6] in a line: qHTS RealTime-Glo MT Cell Viability Assay in HepG2 cells - 40 hour (AID 1224870). Also: nearly all actives have a fitted effect of over 50% in size. The procedure, abridged:
(§3)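 HepG2 cells (600/well) mixed with RealTime-Glo MT reagent, settled 5 h at 37 C/5% CO2 before compound addition. Nonlytic NanoLuc luminescence from viable-cell prosubstrate reduction read repeatedly during 40 h treatment at 37 C.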

Assay [7] in a line: A CellTox Green Cytotoxicity Assay to monitor cytotoxicity in HEK293 cells - 40 hour (AID 1224871). Also: nearly all actives have a fitted effect of over 45% in size. Also: potency is read from the fitted curve at half-maximal effect. The procedure, abridged:
(§4)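 HEK293 cells premixed with CellTox Green dye were seeded at 600 cells/well and left 5 h at 37 C/5% CO2 before pin transfer of 23 nL compound in DMSO. Fluorescence from dye bound to dead-cell DNA was read during 40 h treatment.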

The nature of assay [8]: qHTS RealTime-Glo MT Cell Viability Assay in HEK293 cells - 16 hour (AID 1224872). The procedure, abridged:
as §2

Assay [9] is described as follows: qHTS RealTime-Glo MT Cell Viability Assay in HepG2 cells - 8 hour (AID 1224873). Also: nearly all actives have a fitted effect of over 55% in size. In short, it runs like this:
as §3

The nature of assay [10]: qHTS RealTime-Glo MT Cell Viability Assay in HEK293 cells - 40 hour (AID 1224874). Also: nearly all actives have a fitted effect of over 50% in size. Also: potency is read from the fitted curve at half-maximal effect. The note with it: RealTime-Glo luminescence; max response: stronger effect = lower value. In short, it runs like this:
(§5)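 HEK293 cells mixed with RealTime-Glo reagents (NanoLuc plus cell-permeant prosubstrate) at 600 cells/well, preincubated 5 h at 37 C/5% CO2, then given 23 nL compound in DMSO. Nonlytic luminescence from viable cells was read at 0, 8, 16, 24, 32 and 40 h.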

Assay [11] is described as follows: A CellTox Green Cytotoxicity Assay to monitor cytotoxicity in HEK293 cells - 24 hour (AID 1224875). Also: nearly all actives have a fitted effect of over 45% in size. The procedure, abridged: as §4
A short description of assay [12]: A CellTox Green Cytotoxicity Assay to monitor cytotoxicity in HepG2 cells - 16 hour (AID 1224876). Also: nearly all actives have a fitted effect of over 45% in size. In short, it runs like this:
(§6)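 HepG2 cells were seeded together with the CellTox Green dye at 600 cells/well, left 5 h at 37 C/5% CO2, then given compounds in DMSO. Fluorescence from dye bound to dead-cell DNA was read repeatedly over 40 h of treatment at 37 C.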

Assay [13] can be described thus: qHTS RealTime-Glo MT Cell Viability Assay in HepG2 cells - 32 hour (AID 1224877). Also: nearly all actives have a fitted effect of over 55% in size. The procedure, abridged: as §1
The nature of assay [14]: A CellTox Green Cytotoxicity Assay to monitor cytotoxicity in HepG2 cells - 24 hour (AID 1224878). Also: nearly all actives have a fitted effect of over 45% in size. The procedure, abridged:
as §6

The nature of assay [15]: A CellTox Green Cytotoxicity Assay to monitor cytotoxicity in HepG2 cells - 40 hour (AID 1224879). Also: nearly all actives have a fitted effect of over 40% in size. In short, it runs like this:
as §6

The nature of assay [16]: qHTS RealTime-Glo MT Cell Viability Assay in HEK293 cells - 0 hour (AID 1224880). In short, it runs like this: as §5
Assay [17] in a line: qHTS assay to identify small molecule antagonists of the estrogen related receptor (ERR) signaling pathway from Tox21 library (AID 1224848). Also: nearly all actives have a fitted effect of over 50% in size. Also: potency is read from the fitted curve at half-maximal effect. The procedure, abridged:
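Luminescent reporter read-out (ONE-Glo) from NTP's ERR cell line after 18 h treatment at 37 C with DMSO-dissolved Tox21 compounds; cells pre-plated 6 h beforehand at 2,000 per well.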

Assay [18] is described as follows: qHTS assay to identify small molecule agonists of the estrogen related receptor (ERR) signaling pathway from Tox21 library (AID 1224849; calls by dose curve; also: nearly all actives have a fitted effect of over 15% in size). The note with it: ERR reporter cell line, ONE-Glo luciferase, 18 h. In short, it runs like this:
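ERR reporter cell line (NTP) seeded, rested 6 h at 37 C/5% CO2, then pinned with Tox21 compounds in DMSO. After 18 h at 37 C, ONE-Glo luciferase luminescence was read following 30 min at room temperature.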

Assay [19] can be described thus: A CellTox Green Cytotoxicity Assay to monitor cytotoxicity in HEK293 cells - 0 hour (AID 1224869). Also: nearly all actives have a fitted effect of over 50% in size. The procedure, abridged: as §4
A short description of assay [20]: qHTS assay to identify small molecule agonists of H2AX (AID 1224845; active = well fitted activation curve with a large enough effect in the signal ratio in the repeat runs, not every such curve was filed as active; the % refers to the signal ratio). The procedure, abridged: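 Wild-type CHO-K1 cells, plated overnight, exposed 3hr at 37C to 15 concentrations (0.76% DMSO final). Lysed, then HTRF anti-pH2AX (S139) cryptate and anti-H2AX-d2 antibodies, 24 hr room temperature; 665/620 nm emission read.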
% is scaled to controls: 0 for no effect and ±100 for the full control effect.

As for `O=C(O)c1cc(I)cc(I)c1I`, the Potency entry in [1], in [3], in assay [4], in [5], in assay [6] and in assay [7] was “inactive” each time. The Potency entry in assay [8], in [9], in assay [11], in [12], in [13] and in assay [14] was “inactive” throughout. In addition, in [15], the Potency entry was “inactive”. Further, the outcome in assay [2] and in assay [16] was inactive. For the same molecule, the max response in assay [10] is -4.51% (inactive).

In the case of `C[C@@H]1C[C@@H]([C@H](O)CC2CC(=O)NC(=O)C2)C(=O)[C@@H](C)C1`, the Potency in assay [1] was 379 nM (active); in assay [17], 682 nM (active) and 545 nM (active) and 750 nM (active); in assay [5] it was 387 nM (active) and 219 nM (active) and 169 nM (active); in assay [7], “inactive and 19.5 µM (active)”; in assay [10], 387 nM (active) and 245 nM (active) and 169 nM (active). The molecule was classed as inactive in assay [2] and in assay [16]. Moreover, the activity change, positive = activation in assay [18] (at 42.5 µM (top of the series)) is -64.4% (inactive); in assay [18] (at 92.4 µM (top of the series)), -74.2% (inactive) and -68.3% (inactive). Further, the Potency entry in assay [19], in assay [6], in [9], in [11], in assay [12] and in assay [13] was “inactive” each time. In addition, in [14], the Potency result was “inactive”.

Regarding `CCSCc1ccccc1OC(=O)NC`, the Potency entry in assay [1], in assay [4], in [5], in assay [19], in assay [6] and in [7] was “inactive” throughout. Further, the Potency result in assay [8], in assay [9], in assay [12], in [13] and in [14] was “inactive” in each case. The molecule was classed as inactive in assay [2] and in assay [16]. Further, the max response in assay [10] was -1.43% (inactive).

Regarding `C=CCc1ccc(OC(=O)Cc2ccccc2)c(OC)c1`, the Potency result in assay [1], in assay [3], in [4], in [19], in assay [6] and in assay [9] was “inactive” throughout. Moreover, the Potency result in [11], in [12], in assay [13] and in assay [14] was “inactive” throughout. In addition, the outcome in [2] and in assay [16] was inactive.

Take `O=C(Cc1ccccc1)c1ccccc1`: the Potency result in assay [1], in assay [4], in assay [5], in assay [6], in [8] and in assay [9] was “inactive” throughout. For the same molecule, the Potency result in assay [11], in assay [12], in [13], in assay [14] and in assay [15] was “inactive” in each case. The molecule was called inactive in [2] and in assay [16]. In addition, the max response in assay [10] is 4.41% (inactive).

Take `OCCSSCCO`: the Potency result in assay [20], in assay [4], in assay [5], in assay [19], in [6] and in assay [7] was “inactive” in each case. The Potency entry in assay [8], in [9], in assay [12], in [13] and in [14] was “inactive” each time. Besides, the molecule was classed as inactive in assay [2] and in assay [16]. For the same molecule, the max response in assay [10] is 3.99% (inactive).

As to `C=C(Cl)Cl`, the Potency entry in assay [20], in assay [3], in [17], in [4], in assay [5] and in assay [6] was “inactive” in each case. The Potency entry in [7], in assay [8], in assay [9], in [11], in assay [12] and in assay [13] was “inactive” each time. The Potency result in [14] and in assay [15] was “inactive” throughout. Besides, the result in assay [2] and in assay [16] was inactive. In addition, in assay [18] (at 92.4 µM (top of the series)), the activity change, positive = activation is -0.979% (inactive). In addition, the max response in assay [10] is 8.47% (inactive).
